{"source": "PubChem BioAssay AID1851", "about": "(National Center for Advancing Translational Sciences (NCATS), 2009)", "note": "The whole screen tested about 16,000 compounds, of which about 5,800 (36%) were called active. About 23% were inconclusive and are not listed. The list shows a part of the results. Values without a mark were called inactive. Calls follow the shape of the dose curve; as a rule, active = well fitted curve in the direction sought with a large enough effect; inconclusive = small, poorly fitted or top-dose-only effect, or effect the other way; inactive = no such curve, though single readings can be large or run the other way. % is scaled to controls: 0 for no effect and ±100 for the full control effect."}
{"biological_target": "Cytochrome P450 2C19 (Homo sapiens) (UniProt P33261)", "sequence (P33261 whole entry, looked up)": "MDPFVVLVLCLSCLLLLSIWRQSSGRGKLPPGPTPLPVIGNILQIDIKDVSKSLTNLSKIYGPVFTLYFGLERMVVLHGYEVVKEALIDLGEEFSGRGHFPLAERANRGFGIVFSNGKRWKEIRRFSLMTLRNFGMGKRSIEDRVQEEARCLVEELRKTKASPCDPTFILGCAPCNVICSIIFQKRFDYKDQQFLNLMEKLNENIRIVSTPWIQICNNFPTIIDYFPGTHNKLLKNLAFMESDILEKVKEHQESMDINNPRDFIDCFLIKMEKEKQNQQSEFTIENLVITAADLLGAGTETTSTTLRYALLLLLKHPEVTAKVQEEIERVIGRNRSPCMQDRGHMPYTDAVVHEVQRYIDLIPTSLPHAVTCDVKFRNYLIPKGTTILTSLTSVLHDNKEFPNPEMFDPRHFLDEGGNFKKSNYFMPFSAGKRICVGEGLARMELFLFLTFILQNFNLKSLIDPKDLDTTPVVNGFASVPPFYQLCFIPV", "assay": "Cytochrome panel assay with activity outcomes", "details": "recombinant CYP, pro-luciferin dealkylation, luminescence, p450-cyp2c19; series mostly up to 57.1 µM; activity, negative = inhibition: at the top concentration"}
{"molecule": "COCCSc1nnc(NC(=O)C(C)(C)C)s1", "activity, negative = inhibition": "-29.9%"}
{"molecule": "COc1ccccc1/C=C/C(=O)c1c2c(c(C)[nH]c1=O)CCCC2", "AC50": "7.94 µM (active)"}
{"molecule": "CNc1nc(-c2ccc(N(C)C)cc2)nc2ccccc12", "AC50": "25.1 µM (active)"}
{"molecule": "O=C(c1ccc(N2CCCCC2)c([N+](=O)[O-])c1)N(Cc1ccccc1)c1ccccn1", "AC50": "14.1 µM (active)"}
{"molecule": "Cc1ccc(N(Cc2ccccc2)Cc2ccccc2)cc1", "AC50": "2 µM (active)"}
{"molecule": "COc1cc(OC)c(C2C(C(=O)Nc3ccc(C)cc3C)=C(C)Nc3ncnn32)cc1OC", "note": "(stereo not drawn)", "activity, negative = inhibition": "-25.1%"}
{"molecule": "O=C(O)c1nnsc1-c1csnn1", "activity, negative = inhibition": "-19.5% [at 11.4 µM]"}
{"molecule": "O=C(c1cccc(F)c1)N1CCC[C@@]2(CCN(c3ccccc3)C2)C1", "activity, negative = inhibition": "4.02%"}
{"molecule": "CCN(CC)CCOC(=O)[C@@H](Cc1cccc2ccccc12)C[C@@H]1CCCO1", "activity, negative = inhibition": "-28.4% [at 25.6 µM]"}
{"molecule": "Cc1cc(Oc2ccc(-c3ccccc3)cc2)nc(N2CCOCC2)n1", "AC50": "14.1 µM (active)"}
{"molecule": "CC[C@](N)(C(=O)O)C(C)C", "activity, negative = inhibition": "31.3% [at 11.4 µM]"}
{"molecule": "CCOc1ccc(NC(=O)CSc2nc(C)c3c(c2C#N)CCCC3)cc1", "AC50": "2.82 µM (active)"}
{"molecule": "COc1cc(N=C(N)N=C(N)N)c2ncccc2c1", "activity, negative = inhibition": "36.7% [at 11.4 µM]"}
{"molecule": "Cc1c(C(=O)Nc2cccc(C(F)(F)F)c2)oc2ccc(S(=O)(=O)N3CCOCC3)cc12", "AC50": "7.94 µM (active)"}
{"molecule": "CCCn1nnnc1-c1cccc(Cl)c1", "AC50": "5.01 µM (active)"}
{"molecule": "Cc1cc(C)c2c(-n3cccc3)nn(CC#N)c2n1", "AC50": "11.2 µM (active)"}
{"molecule": "CN(C)C(=O)CSC1c2ccccc2C(=O)N1c1ccccc1", "note": "(stereo not drawn)", "activity, negative = inhibition": "-16%"}
{"molecule": "Cc1[nH]n(-c2ccccc2)c(=O)c1CCOC(=O)c1ccc(C(F)(F)F)cc1", "AC50": "3.98 µM (active)"}
{"molecule": "O=C1c2ccccc2-c2ccc(NC(=O)[C@H]3CCCC[C@@H]3C(=O)O)cc21", "activity, negative = inhibition": "-17.3% [at 11.4 µM]"}
{"molecule": "Cc1ccc(-c2csc(N/N=C/c3ccco3)n2)cc1", "AC50": "7.94 µM (active)"}
{"molecule": "Cc1ccccc1C(=O)N1CCc2ccccc2C1", "AC50": "1.41 µM (active)"}
{"molecule": "CC(C)CO/N=C1/C[C@@H](O)[C@@H](O)[C@@H]2[C@@H]3C(=O)N(C[C@@H]4CCCO4)C(=O)[C@H]3CC[C@@H]12", "activity, negative = inhibition": "-18.3% [at 11.4 µM]"}
{"molecule": "COc1ccc(C(C(=O)NCc2ccccc2)N(Cc2cccs2)C(=O)c2cnccn2)cc1", "note": "(stereo not drawn)", "AC50": "7.08 µM (active)"}
{"molecule": "Cc1cc(Cl)nc(NC(=O)CSc2ccc(Cl)cc2)n1", "activity, negative = inhibition": "34.4% [at 11.4 µM]"}
{"molecule": "CCOc1ccc(NCc2nnc(SCc3ccccc3Cl)n2-c2ccccc2)cc1", "AC50": "2 µM (active)"}
{"molecule": "O=c1c(-c2cc(F)cc(F)c2)nc2cnc(N3CCOCC3)nc2n1C1CC1", "activity, negative = inhibition": "24.5%"}
{"molecule": "N=C(N)SCc1ccc(Cl)cc1Cl", "note": "(tested in a mixture with another compound)", "activity, negative = inhibition": "-2.42% [at 11.4 µM]"}
{"molecule": "O=[N+]([O-])c1ccc(-c2cnc(SCc3ccccc3Cl)[nH]2)cc1", "AC50": "2.24 µM (active)"}
{"molecule": "CS[C@]12C(=O)C[C@]3(C)[C@@H](CC[C@@]3(O)C(=O)CO)[C@@H]1CCC1=CC(=O)CC[C@]12C", "AC50": "3.16 µM (active)"}
{"molecule": "COc1ccc(N2C(=O)CCC(C(=O)O)C2c2ccc(F)cc2)cc1", "note": "(stereo not drawn)", "activity, negative = inhibition": "0.032%"}
{"molecule": "O=c1c(-c2ccc(Cl)cc2)nc2cncnc2n1Cc1ccccc1Cl", "AC50": "3.98 µM (active)"}
{"molecule": "COc1cccc(Cn2c(=O)c(CCc3ccccc3)nc3cnc(N4CCNCC4)nc32)c1", "AC50": "25.1 µM (active)"}
{"molecule": "CN(C)CC(O)COc1ccc(C(C)(C)c2ccc(OCC(O)CN(C)C)cc2)cc1", "note": "(stereo not drawn)", "activity, negative = inhibition": "-6.76%"}
{"molecule": "C[C@@H]1O[C@@H](n2cc(F)c(=O)[nH]c2=O)[C@H](O)[C@@H]1O", "AC50": "inactive"}
{"molecule": "CCc1cc(C(c2ccccc2OC)N2CCOCC2)c(NC(=O)c2ccccc2)s1", "note": "(stereo not drawn)", "AC50": "11.2 µM (active)"}
{"molecule": "CCN(CC)CCOC(=O)C(c1ccccc1)c1ccccc1", "activity, negative = inhibition": "-12.6% [at 25.6 µM]"}
{"molecule": "Cc1[nH]c(N)nc(=S)c1CCC(=O)O", "activity, negative = inhibition": "3.33% [at 11.4 µM]"}
{"molecule": "CCn1cc(C(=O)O)c(=O)c2cc3c(cc21)OCO3", "activity, negative = inhibition": "26.5%"}
{"molecule": "CO[C@H]1COC(=O)[C@H](C)COC(=O)[C@@H](Cc2ccccc2)NC(=O)C/C=C\\[C@H]1C", "activity, negative = inhibition": "-17.9% [at 11.4 µM]"}
{"molecule": "C1CCc2c(nc3nnnn3c2NC2CCCC2)C1", "activity, negative = inhibition": "-8.75%"}
{"molecule": "c1cncc(-c2cc(-c3cc(-c4cccnc4)n[nH]3)[nH]n2)c1", "activity, negative = inhibition": "-4.18% [at 11.4 µM]"}
{"molecule": "CC(C)(C)c1cc(C(=O)O)c(CN2CCCCC2)o1", "activity, negative = inhibition": "-27.2%"}
{"molecule": "O=C(c1cnccn1)N1CCC2(CC1)CN(Cc1cc(C(F)(F)F)cc(C(F)(F)F)c1)C2", "activity, negative = inhibition": "-28.5%"}
{"molecule": "C[C@@H](C(=O)Nc1ccc2ccccc2c1)[C@H]1C[C@]1(C)[C@H](NC(=O)OCc1ccccc1)c1ccccc1", "AC50": "1 µM (active)"}
{"molecule": "CCOc1cc(CNCCCN2CCOCC2)cc(Br)c1OCC(=O)Nc1cccc(C(F)(F)F)c1", "activity, negative = inhibition": "-58.3%"}
{"molecule": "Cc1ccc(N2C(=O)c3n[nH]c(C)c3C2c2ccccn2)cc1", "note": "(stereo not drawn)", "activity, negative = inhibition": "-25.1%"}
{"molecule": "CC(C)CN(CC(C)C)C1=N/C(=C\\c2ccco2)C(=O)N1c1ccccc1", "AC50": "2.82 µM (active)"}
{"molecule": "O=C(O)CC(c1ccccc1)n1cnnn1", "note": "(stereo not drawn)", "activity, negative = inhibition": "28.7%"}
